According to PubChem BioAssay:
Active and inactive are the calls of the source. Unless noted, the rule behind the calls is not given here.

Legend:
[1] = system: Wnt5a (protein binding on small-molecule microarray); experiment: Wnt5a binders on small-molecule microarray, primary screen, biophysical, 635/667 nm fluorescence (AID 1142); details: 635 nm fluorescence, higher = more signal;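 note: fluorescence read at 667 nm with signal to noise per printed feature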
[2] = cell viability in Huh7 cells, primary screen, cytotoxicity control for HCV replication inhibitor project, CellTiter-Glo luminescence, basal, 48 h (AID 1143); details: Huh7 HCV replicon, higher = more signal, called active from +8 up or from −8 down;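 note: Huh7 hepatoma cells carrying a hepatitis C replication reporter with no stimulus; test concentration not given here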
[3] = P. aeruginosa biofilm formation inhibitors, primary screen, PAO1 strain, BacTiter-Glo luminescence, LB-PBS (AID 1144); details: 12 h, higher = more signal
[4] = CREB reporter modulators without forskolin, primary screen, cell-based, PC12, CRE-LacZ reporter, unstimulated (AID 1145); details: no forskolin, luminescence, 4.5 h, higher = more signal, called active from +8 up or from −8 down
[5] = CREB reporter modulators under forskolin, primary screen, cell-based, PC12, CRE-LacZ reporter, forskolin-stimulated (AID 1146); details: luminescence, 4.5 h, higher = more signal, called active from +8 up or from −8 down;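 note: PC12 cells with 6xCRE LacZ reporter stimulated by forskolin 10 µM; beta-galactosidase reporter signal reflecting CREB driven transcription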
[6] = biological target: Streptavidin (Streptomyces avidinii) (UniProt P22629); experiment: streptavidin binders on small-molecule microarray, primary screen, artefact control for SMM compound annotation, biophysical, 635/667 nm fluorescence (AID 1147); details: streptavidin binding, higher = more signal;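 note: signal reflects streptavidin binding to arrayed compounds as a control protein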
[7] = small-molecule binders of probe aInhba, primary screen, biochemical, small-molecule microarray, 635/667 nm fluorescence (AID 1148); details: higher = more signal;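 note: score merges 667nm spot fluorescence with signal-to-noise for antibody binding to printed compounds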
Torsin-1A (Homo sapiens) [8] = biological target: Torsin-1A (Homo sapiens) (UniProt O14656); experiment: torsin A binders from cell lysate, primary screen, small-molecule microarray, wild-type, 635/667 nm (AID 1149); details: COS7 hTOR1A-WT lysate, 635 nm fluorescence, higher = more signal
Torsin-1A (Homo sapiens) [9] = biological target: Torsin-1A (Homo sapiens) (UniProt O14656); experiment: small-molecule binders of mutant TOR1A in lysate, primary screen, cell lysate, small-molecule microarray, COS7 lysate, 635/667 nm fluorescence (AID 1150); details: COS7 hTOR1A mutant lysate, 635 nm fluorescence, higher = more signal;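 note: score pools 667 nm emission and signal to noise measuring lysate protein binding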
[10] = system: Sonic hedgehog protein (Shh); experiment: small-molecule binders of Shh protein, primary screen, biochemical, small-molecule microarray, 635/667 nm fluorescence (AID 1151); details: small-molecule microarray binding, 635 nm fluorescence; higher = more signal;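 note: Shh protein binding to compounds spotted on small-molecule microarray slides; score combines spot fluorescence intensity with signal-to-noise across triplicate slides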

Streptavidin (Streptomyces avidinii), sequence (P22629 whole entry, looked up): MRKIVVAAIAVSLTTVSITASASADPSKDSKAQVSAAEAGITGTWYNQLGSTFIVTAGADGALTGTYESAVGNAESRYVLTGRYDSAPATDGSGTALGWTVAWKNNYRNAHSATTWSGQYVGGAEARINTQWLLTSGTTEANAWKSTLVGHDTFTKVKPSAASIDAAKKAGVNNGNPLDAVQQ
Torsin-1A (Homo sapiens), sequence (O14656 whole entry, looked up): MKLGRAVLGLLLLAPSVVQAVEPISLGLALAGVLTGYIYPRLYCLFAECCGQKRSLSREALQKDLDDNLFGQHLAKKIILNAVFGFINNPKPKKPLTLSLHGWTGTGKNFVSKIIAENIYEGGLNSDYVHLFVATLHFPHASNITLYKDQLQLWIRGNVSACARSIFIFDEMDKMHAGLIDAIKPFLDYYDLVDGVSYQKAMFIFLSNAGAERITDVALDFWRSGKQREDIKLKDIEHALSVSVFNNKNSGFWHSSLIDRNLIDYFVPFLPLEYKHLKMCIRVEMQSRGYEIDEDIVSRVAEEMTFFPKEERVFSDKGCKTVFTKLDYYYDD

Row | SMILES | composite z-score [1] | z-score [2] | z-score [3] | z-score [4] | z-score [5] | composite z-score [6] | composite z-score [7] | composite z-score (Torsin-1A (Homo sapiens) [8]) | composite z-score (Torsin-1A (Homo sapiens) [9]) | composite z-score [10]
1 | [N-]=[N+]=Nc1ccccc1C[C@@]1(C(=O)N2CCCCC2)N=C(c2ccc(OCCCO)cc2)O[C@@H]1c1ccccc1 | 0.46 | -5.13 (inactive) | -0.682 (inactive) | 2.11 (inactive) | -0.0605 (inactive) | 1.23 | 0.298 | 0.417 | 0.36 | 0.131
2 | COCCOC(=O)N1C(=O)[C@@]2(c3cc(C#CC4(O)CCCCCC4)ccc31)[C@H](C(=O)Nc1nc3ccccc3s1)[C@H]1C(=O)O[C@H](c3ccccc3)[C@H](c3ccccc3)N1[C@@H]2c1ccc(OCCO)cc1 | 0.564 | -3.02 (inactive) | -1.1 (inactive) | -0.748 (inactive) | 1.65 (inactive) | 0.587 | 0.366 | 0.669 | 0.849 | 1.42
3 | COC(=O)c1c(CC[C@@H](CO)NC(=O)NCCc2c[nH]c3ccccc23)oc(C(=O)Cc2ccccc2)c1C(=O)OC | -0.229 | -0.195 (inactive) | 0.604 (inactive) | 1.37 (inactive) | -0.713 (inactive) | -0.322 | -0.188 | 0.207 | 0.0487 | 0.0213
4 | COCCCNC(=O)[C@@]1(CCS(=O)(=O)c2ccccc2)N=C(c2ccc(OCCCO)cc2)O[C@H]1c1ccccc1N=[N+]=[N-] | 1.04 | -5.54 (inactive) | -0.372 (inactive) | 0.0451 (inactive) | -1.15 (inactive) | 0.985 | 0.467 | 0.765 | 1.49 | 1.72
5 | CCCCN1CC=CC23O[C@@H]4/C=C\CCCOC(=O)C4[C@H]2C(=O)N(CCCO)[C@@H]3C1=O (stereo not given in full) | -0.311 | 0.275 (inactive) | 0.0302 (inactive) | -0.0778 (inactive) | 0.241 (inactive) | -1.3 | -0.105 | -1.36 | -1.64 | -0.0567
6 | CCCCCCCCCCC(O)C1C=CC2C(=O)NC(=O)C2N1Nc1ccc(Cl)cc1Cl (stereo not given) | 0.333 | -1.95 (inactive) | -0.0821 (inactive) | -0.136 (inactive) | -0.407 (inactive) | -0.261 | -0.0131 | -1.76 | 0.0193 | -0.349
7 | COC(=O)C(CC#Cc1ccc2c(c1)[C@]1(C(=O)N2)[C@H](c2ccc(O)cc2)N2[C@H](c3ccccc3)[C@H](c3ccccc3)OC(=O)[C@H]2[C@@H]1C(=O)N1CCN(c2ncccn2)CC1)C(=O)OC | 0.131 | -2.25 (inactive) | -1.08 (inactive) | -0.644 (inactive) | -0.0048 (inactive) | 0.709 | 0.313 | 0.131 | 0.338 | 0.618
8 | C=C(CCCC)/C(=C/C[C@@H](OC(C)=O)c1ccccc1OCCO)c1cc(C(=O)OC)ccc1OC | -0.115 | -0.774 (inactive) | -0.341 (inactive) | 16 (active) | -1.14 (inactive) | -0.478 | -0.15 | 0.0851 | 0.0547 | 0.566
9 | COc1ccc([C@H]2OC[C@@H]3CCC(=O)N32)cc1 | 0.279 | 0.638 (inactive) | 0.495 (inactive) | 1.2 (inactive) | 0.426 (inactive) | 0.711 | 0.114 | 1.08 | 0.214 | 0.79
10 | COC(=O)[C@@]1(Cc2ccc(OC)cc2)[C@H]2c3cc(C(=O)N4CCCC4)n(CCc4ccc(O)c(O)c4)c3C[C@H]2CN1C(=O)c1ccccc1 | -0.0111 | -1.27 (inactive) | -0.128 (inactive) | 1.54 (inactive) | 0.706 (inactive) | 0.27 | 0.147 | -0.252 | 0.641 | -0.349
11 | O=C1C2C=CC(C(O)c3ccc(F)cc3)N(Nc3ccc([N+](=O)[O-])cc3)C2C(=O)N1c1ccccc1 (stereo not given) | 0.241 | -0.0129 (inactive) | -0.615 (inactive) | -0.415 (inactive) | 0.15 (inactive) | 1.39 | 0.0487 | -0.232 | 0.187 | -0.241
12 | CC(C)[Si](C#CCCCC#N)(Oc1ccccc1Br)C(C)C | 0.0696 | -0.0761 (inactive) | 0.0648 (inactive) | -0.519 (inactive) | -0.0887 (inactive) | 0.525 | -0.15 | 0.42 | 0.222 | 0.544
13 | CC(=O)n1cc(C(O)C2C=CC3C(=O)NC(=O)C3N2Nc2ccccn2)c2ccccc21 (stereo not given) | 0.109 | 0.713 (inactive) | -0.781 (inactive) | -0.14 (inactive) | 0.593 (inactive) | 0.153 | 0.23 | 0.865 | 0.153 | 0.41
14 | CCOC(=O)C[C@H]1[C@H](OC(=O)c2ccc(-c3ccccc3)cc2)[C@@H](NC(=O)c2ccccc2)c2cc(OCCCO)ccc2N1C(=O)Cc1ccc(OC)cc1 | 0.0137 | 0.0974 (inactive) | -0.962 (inactive) | 0.0035 (inactive) | -0.701 (inactive) | -0.238 | 0.0001 | -0.0369 | -0.456 | 0.0151
15 | COc1ccc([Si](C)(C)[C@@H]2[C@@H](CC(=O)N3Cc4ccccc4C[C@H]3CO)O[C@]3(C(=O)N(Cc4cccc(N5CCC5=O)c4)c4ccccc43)[C@H]2C)cc1 | 0.103 | -3.42 (inactive) | -0.0211 (inactive) | 2.03 (inactive) | 1.34 (inactive) | 0.244 | -0.0463 | 0.589 | 0.61 | 1.45
16 | O=C1OCCC=C[C@H]2OC34C=CCN(CCN5CCOCC5)C(=O)[C@H]3N(CCCCCO)C(=O)[C@@H]4C12 (stereo not given in full) | -0.135 | 0.201 (inactive) | -0.199 (inactive) | 1.14 (inactive) | 0.25 (inactive) | 1.38 | -0.253 | 1.14 | 1.52 | 0.139
17 | CCCCCCc1nc(-c2ccc(-c3ccc(Cl)c(Cl)c3)o2)c(C)c2c1[Si](C(C)C)(C(C)C)OC2 | -0.412 | -5.66 (inactive) | -1.17 (inactive) | 0.236 (inactive) | 0.246 (inactive) | 0.0199 | -0.0933 | -0.782 | 0.0515 | 0.14
18 | CC(C)C(=C=CC[C@H](O)c1ccc(CO)o1)CCO | -0.0164 | 0.243 (inactive) | -0.0587 (inactive) | 1.87 (inactive) | 1.33 (inactive) | 0.0515 | -0.0963 | 0.385 | 0.291 | 1.71
19 | O=C(CS)NCCCCCNC(=O)[C@@H]1C[C@@H]2C(=O)NCC(=O)N2[C@@H]1c1cccc(OCCO)c1 | 0.134 | -0.556 (inactive) | -1.2 (inactive) | -0.268 (inactive) | 0.0712 (inactive) | -0.774 | 0.136 | 0.396 | -0.0657 | 1.77
20 | CC=CC(O)C1C=CC2C(=O)N(C)C(=O)C2N1N(c1ccccc1)c1ccccc1 (stereo not given) | 0.16 | 0.695 (inactive) | 0.305 (inactive) | -0.326 (inactive) | 0.493 (inactive) | 0.29 | 0.0536 | 2.7 | 1.3 | 0.306
21 | COc1ccc(NC(=O)O[C@H]2[C@H](OC(=O)c3cc4ccccc4[nH]3)[C@@H](OC(=O)c3cc4ccccc4[nH]3)[C@@H](OC)O[C@@H]2CO)cc1 | 0.147 | -4.18 (inactive) | -1.65 (inactive) | 1.84 (inactive) | -1.1 (inactive) | -0.342 | -0.0044 | -0.0863 | 0.291 | 0.593
22 | [N-]=[N+]=Nc1ccccc1C[C@]1(C(=O)NCC(O)CO)N=C(c2ccc(OCCCO)cc2)O[C@H]1c1ccccc1 (stereo not given in full) | -0.541 | -3.23 (inactive) | 0.382 (inactive) | 1.19 (inactive) | -1.55 (inactive) | 0.204 | 0.0134 | -0.268 | 0.089 | -1.61
23 | COCCOC(=O)N1C(=O)[C@@]2(c3ccccc31)[C@H](c1ccc(OCCO)cc1)N1[C@H](c3ccccc3)[C@H](c3ccccc3)OC(=O)[C@H]1[C@@H]2C(=O)N1CCc2cc(OC)c(OC)cc2C1 | 0.349 | -2.12 (inactive) | -1.28 (inactive) | 0.623 (inactive) | 2.12 (inactive) | 0.743 | 0.505 | 0.518 | 0.153 | 1.84
24 | CCCCC(=C=CC[C@@H](O)c1cccc(OCCO)c1)C[C@@H](O)c1ccccn1 | 0.252 | -0.19 (inactive) | -1.15 (inactive) | -0.102 (inactive) | 0.786 (inactive) | 1.5 | -0.0331 | 1.67 | 0.416 | 1.86
25 | COCCOC(=O)N1C(=O)[C@@]2(c3cc(C#CCCO)ccc31)[C@H](c1ccc(O)cc1)N1[C@H](c3ccccc3)[C@H](c3ccccc3)OC(=O)[C@H]1[C@@H]2C(=O)N1CCN(c2ncccn2)CC1 | 0.449 | -1.97 (inactive) | -0.185 (inactive) | -0.459 (inactive) | 0.648 (inactive) | 0.842 | 1.62 | 0.852 | 0.606 | 1.53
26 | CCCCN1CC=CC23O[C@@H]4C=CCOC(=O)[C@@H]4[C@H]2C(=O)N(CCCCCCO)[C@@H]3C1=O (stereo not given in full) | -0.575 | 0.205 (inactive) | 1.05 (inactive) | -0.0899 (inactive) | 1.12 (inactive) | -1.35 | -0.249 | -0.873 | -0.748 | -0.711
27 | O=C(O)C1N=C(c2ccc(OCCCO)cc2)N(c2ccccc2)O1 (stereo not given) | 0.222 | -0.205 (inactive) | 1.3 (inactive) | 0.101 (inactive) | 1.16 (inactive) | 0.926 | -0.166 | 0.666 | 1.72 | 0.287
28 | COc1ccccc1CN1C(=O)c2ccccc2[C@@]2(Cc3ccccc3N(CCCN(C)C)C2=O)[C@@H]1c1ccc(CO)cc1 | -0.0961 | -4.71 (inactive) | -0.516 (inactive) | -0.0243 (inactive) | -0.926 (inactive) | 0.224 | -0.19 | -0.0118 | 0.0265 | 0.243
29 | O=C1NC(=O)C2C1C=CC(C(O)c1ccc(-c3ccccc3)s1)N2Nc1ccc(Cl)cc1Cl (stereo not given) | 0.289 | -1.1 (inactive) | -1.77 (inactive) | -0.136 (inactive) | -0.128 (inactive) | 1.34 | 0.0569 | 0.344 | 0.14 | -0.82
